Source: PubChem BioAssay AID1159580 (chemical genetic matrix, 2015)
In all, about 5,500 compounds went through this assay and about 2,000 (36%) were called active. Roughly 18% stayed inconclusive and do not appear here. Cut-off read from the data, not from the text of the source: active = normalized growth mostly below about 0.91 (no sharp cut-off); inconclusive = no clear call, values can overlap the other calls; inactive = mostly above about 0.92. The list shows a part of the results.

Assay: chemical genetic growth profiling, strain panel (AID 1159580);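 note: tested at 20 µM; growth read once vehicle control cultures reached saturation at 30 °C; 1 = growth at the plate median or of vehicle wells; lower values mean less growth of the strain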
Conditions: S. cerevisiae deletion strains, growth OD

Measured: normalized growth

C=C1CCC(OC(C)=O)/C(C)=C/C[C@@H]2[C@@H]1CC2(C)C (some centres undefined)
inactive: locus YAL021C, strain ccr4, active compounds read low 1.01 | locus YAL026C, strain drs2, active compounds read low 1.01 | locus YAL030W, strain snc1, active compounds read low 1.01 | locus YBL061C, strain skt5, active compounds read low 1.01 | locus YBR009C, strain hhf1, active compounds read low 1.01 | locus YBR021W, strain FUR4, active compounds read low 1.02 | locus YBR023C, strain chs3, active compounds read low 1.01 | locus YBR171W, strain sec66, active compounds read low 1 | locus YBR229C, strain ROT2, active compounds read low 1 | locus YBR231C, strain swc5, active compounds read low 1.01 | locus YBR279W, strain paf1, active compounds read low 1.01 | locus YCL011C, strain gbp2, active compounds read low 1.02 | locus YCL016C, strain dcc1, active compounds read low 1.01 | locus YCL029C, strain bik1, active compounds read low 1.03 | locus YCL061C, strain MRC1, active compounds read low 1.01 | locus YCL069W, strain vba3, active compounds read low 1.01 | locus YCR088W, strain abp1, active compounds read low 1.01 | locus YDL005C, strain med2, active compounds read low 1.01 | locus YDL035C, strain GPR1, active compounds read low 1.01 | locus YDL040C, strain nat1, active compounds read low 1.01 | locus YDL074C, strain BRE1, active compounds read low 1.02 | locus YDL101C, strain DUN1, active compounds read low 1.02 | locus YDL185W, strain tfp1, active compounds read low 1.03 | locus YDL192W, strain arf1, active compounds read low 1.02 | locus YDR001C, strain nth1, active compounds read low 1 | locus YDR069C, strain doa4, active compounds read low 1.03 | locus YDR101C, strain arx1, active compounds read low 0.983 | locus YDR137W, strain rgp1, active compounds read low 0.929 | locus YDR159W, strain sac3, active compounds read low 1.02 | locus YDR162C, strain NBP2, active compounds read low 0.997 | locus YDR195W, strain ref2 1.02 | locus YDR297W, strain sur2, active compounds read low 1.02 | locus YDR318W, strain mcm21, active compounds read low 1.03 | locus YDR334W, strain swr1, active compounds read low 1.01 | locus YDR335W, strain msn5, active compounds read low 1.01 | locus YDR388W, active compounds read low 1.02 | locus YDR392W, strain spt3, active compounds read low 0.812 | locus YDR502C, strain sam2, active compounds read low 1.03 | locus YEL003W, strain gim4, active compounds read low 1.02 | locus YEL037C, strain rad23, active compounds read low 1.01 | locus YEL061C, strain CIN8 (second series), active compounds read low 1.02 | locus YER015W, strain faa2, active compounds read low 1.01 | locus YER016W, strain bim1, active compounds read low 1.01 | locus YER110C, active compounds read low 1.03 | locus YER111C, strain swi4, active compounds read low 1.01 | locus YER155C, strain BEM2 (second series), active compounds read low 1.03 | locus YER155C, strain BEM2, active compounds read low 1.02 | locus YER167W, strain BCK2, active compounds read low 1.01 | locus YFR010W, strain ubp6, active compounds read low 1.01 | locus YGL078C, strain dbp3, active compounds read low 1.04 | locus YGL086W, strain mad1, active compounds read low 1.01 | locus YGL167C, strain pmr1, active compounds read low 1.02 | locus YGL173C, strain kem1, active compounds read low 1.01 | locus YGL227W, strain vid30, active compounds read low 1.03 | locus YGL240W, strain doc1, active compounds read low 1.01 | locus YGL248W, strain PDE1, active compounds read low 1.01 | locus YGL253W, strain hxk2, active compounds read low 1.01 | locus YGR078C, strain PAC10, active compounds read low 1.03 | locus YGR135W, strain pre9, active compounds read low 1.05 | locus YGR252W, strain gcn5, active compounds read low 1.05 | locus YHR013C, strain ard1, active compounds read low 1 | locus YHR027C, strain rpn1, active compounds read low 1.01 | locus YHR030C, strain SLT2, active compounds read low 1.01 | locus YHR079C, strain IRE1 (second series), active compounds read low 1.02 | locus YHR094C, strain hxt1, active compounds read low 1.01 | locus YHR129C, strain ARP1, active compounds read low 1.01 | locus YHR142W, strain chs7, active compounds read low 0.987 | locus YHR200W, strain rpn10, active compounds read low 1 | locus YIL066C, strain RNR3, active compounds read low 1 | locus YIL073C, strain SPO22, active compounds read low 1.06 | locus YIL125W, strain kgd1, active compounds read low 1 | locus YIR030C, strain dcg1, active compounds read low 1.02 | locus YJL092W, strain hpr5, active compounds read low 1.01 | locus YJL095W, strain BCK1 (second series), active compounds read low 1.01 | locus YJL095W, strain BCK1, active compounds read low 1.02 | locus YJL115W, strain asf1, active compounds read low 1.01 | locus YJL129C, strain trk1, active compounds read low 0.976 | locus YJL134W, strain LCB3, active compounds read low 1.01 | locus YJL154C, strain vps35, active compounds read low 1.01 | locus YJL164C, strain tpk1, active compounds read low 1.01 | locus YJL166W, strain qcr8, active compounds read low 1 | locus YJL168C, strain set2, active compounds read low 1.02 | locus YJL187C, strain SWE1 (second series), active compounds read low 1.05 | locus YJL187C, strain SWE1, active compounds read low 1.01 | locus YJR075W, strain HOC1, active compounds read low 1.02 | locus YKL009W, strain mrt4, active compounds read low 1 | locus YKL068W, active compounds read low 1.01 | locus YKL085W, strain MDH1 (second series), active compounds read low 1.02 | locus YKL085W, strain MDH1, active compounds read low 1.02 | locus YKL160W, strain elf1, active compounds read low 1 | locus YKL190W, strain CNB1, active compounds read low 1.01 | locus YKR001C, strain vps1, active compounds read low 0.996 | locus YKR026C, strain gcn3, active compounds read low 0.987 | locus YKR091W, strain srl3, active compounds read low 1.01 | locus YLL001W, strain dnm1, active compounds read low 1.02 | locus YLL026W, active compounds read low 1.02 | locus YLL041C, strain sdh2, active compounds read low 1.01 | locus YLR027C, strain aat2, active compounds read low 1 | locus YLR039C, strain RIC1, active compounds read low 0.957 | locus YLR058C, strain SHM2, active compounds read low 1 | locus YLR102C, strain apc9, active compounds read low 1 | locus YLR221C, strain rsa3, active compounds read low 1.01 | locus YLR258W, strain gsy2, active compounds read low 1.01 | locus YLR262C, strain YPT6 (second series), active compounds read low 0.905 | locus YLR262C, strain YPT6, active compounds read low 0.932 | locus YLR268W, strain sec22, active compounds read low 0.995 | locus YLR320W, strain mms22, active compounds read low 0.972 | locus YLR342W, strain FKS1, active compounds read low 1.01 | locus YLR357W, strain rsc2, active compounds read low 1.01 | locus YLR370C, strain arc18, active compounds read low 1.01 | locus YLR371W, strain rom2, active compounds read low 1.03 | locus YLR384C, strain iki3, active compounds read low 0.999 | locus YLR418C, strain cdc73, active compounds read low 1.06 | locus YML016C, strain PPZ1, active compounds read low 1.02 | locus YML032C, strain rad52, active compounds read low 0.995 | locus YML120C, strain ndi1, active compounds read low 1.02 | locus YML124C, strain tub3, active compounds read low 1.01 | locus YMR058W, strain fet3, active compounds read low 1.01 | locus YMR078C, strain ctf18, active compounds read low 1.03 | locus YMR125W, strain sto1, active compounds read low 1.02 | locus YMR129W, active compounds read low 1.01 | locus YMR205C, strain PFK2, active compounds read low 0.996 | locus YMR223W, strain ubp8, active compounds read low 1.02 | locus YMR231W, strain pep5, active compounds read low 1.01 | locus YMR307W, strain GAS1, active compounds read low 0.973 | locus YNL067W, strain RPL9B, active compounds read low 1.02 | locus YNL071W, strain lat1, active compounds read low 0.99 | locus YNL209W, strain ssb2, active compounds read low 1.02 | locus YNL233W, strain BNI4, active compounds read low 1.04 | locus YNL248C, strain rpa49, active compounds read low 0.997 | locus YNL250W, strain rad50, active compounds read low 1.07 | locus YNL271C, strain bni1, active compounds read low 1.01 | locus YNL298W, strain CLA4, active compounds read low 1.01 | locus YNL307C, strain MCK1, active compounds read low 1.02 | locus YNL322C, strain KRE1 (second series), active compounds read low 1.02 | locus YNL322C, strain KRE1, active compounds read low 1.01 | locus YNR049C, strain mso1, active compounds read low 1.02 | locus YNR052C, strain pop2, active compounds read low 1.03 | locus YOL012C, strain htz1 1.04 | locus YOL147C, strain pex11, active compounds read low 1.02 | locus YOR001W, strain rrp6, active compounds read low 1.02 | locus YOR061W, strain CKA2, active compounds read low 1 | locus YOR069W, strain VPS5, active compounds read low 1.01 | locus YOR070C, strain gyp1, active compounds read low 1 | locus YOR080W, strain dia2, active compounds read low 1.01 | locus YOR083W, strain WHI5, active compounds read low 1.01 | locus YOR106W, strain vam3, active compounds read low 0.994 | locus YOR136W, strain idh2, active compounds read low 0.997 | locus YOR144C, strain elg1, active compounds read low 1.01 | locus YOR184W, strain ser1, active compounds read low 0.992 | locus YOR265W, strain rbl2, active compounds read low 1.01 | locus YOR270C, strain vph1, active compounds read low 0.909 | locus YOR290C, strain snf2, active compounds read low 0.963 | locus YOR316C, strain cot1, active compounds read low 1.02 | locus YPL051W, strain arl3, active compounds read low 0.994 | locus YPL055C, strain LGE1, active compounds read low 1.04 | locus YPL078C, strain atp4, active compounds read low 1 | locus YPL106C, strain sse1, active compounds read low 1.05 | locus YPL240C, strain hsp82, active compounds read low 1.01 | locus YPR119W, strain clb2, active compounds read low 1.01 | locus YPR141C, strain kar3, active compounds read low 1.02 | locus YPR163C, strain tif3, active compounds read low 1 | locus YPR167C, strain met16, active compounds read low 1.02 | strain wtn01, active compounds read low 1
